The source of these data is PubChem BioAssay (NCATS).

Structures are written as SMILES. “And” between values parts separate entries of the source, which are not always exact repeats. Equal values may be shown once. Records with an inconclusive call do not appear. Unmarked numbers belong to inactive results. The source made the active and inactive calls. Calls come from the whole dose curve; as a rule, active = well fitted cell-killing curve with a large enough effect; inconclusive = small, poorly fitted or top-dose-only effect; inactive = flat fitted curve, though single readings scatter.
Potency is the fitted concentration of half-maximal effect.

A short description of this assay: Cellular viability qHTS for adrenocortical cancer (ACC) cell line NCI-H295R (AID 1963990).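 For activity change, negative = viability loss: 0% = DMSO only wells and -100% = full killing with cytotoxic reference compound.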 Note: nearly all actives have a fitted effect of over 60% in size. To be noted: CellTiter-Glo ATP luminescence, 48 h; series mostly up to 46.1 µM; activity change, negative = viability loss: at the top concentration. The gist of the method: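 Adrenocortical carcinoma cells, suspended at 300 000 cells/mL in serum-free DMEM plus ITS, rested overnight before pin transfer of compound. After two days' incubation, ATP-dependent luminescence was recorded and curve-fitted.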
Regarding `CC(=O)OCC(CCn1cnc2cnc(N)nc21)COC(C)=O`, the Potency entry is “inactive”.

For `CNC(=O)c1ccc2cc(C3(O)CCn4cncc43)ccc2c1` (centres undefined), the “activity change, negative = viability loss” value was -12.2%. The same measure, in the same setting: to `COc1ncc(-c2ccc3c(Nc4cc(Oc5cc(F)cc(F)c5)cc(C(=O)O)c4)c(S(=O)(=O)NC4CC4)cnc3c2)c(OC)n1` belongs -24.2%.

As to `O=C1CCC[C@@H]2[C@H]3CCC[N+]4([O-])CCC[C@@H](CN12)[C@@H]34` (some centres undefined), the “activity change, negative = viability loss” value was -6.78%. Regarding `CN(CCOc1ccc(NS(C)(=O)=O)cc1)CCc1ccc(NS(C)(=O)=O)cc1`, the Potency entry is “inactive”. Regarding `CC[C@@H]([C@H](C)O)n1ncn(-c2ccc(N3CCN(c4ccc(OCC5CO[C@@](Cn6cncn6)(c6ccc(F)cc6F)C5)cc4)CC3)cc2)c1=O` (some centres undefined), the “activity change, negative = viability loss” value was -2.32%. Same read-out and setting: to `O=C(c1ccc(F)cc1)C1CCN(CCn2c(=O)[nH]c3ccccc3c2=O)CC1` belongs -9.13%. As to `COc1ccc(F)c(F)c1C(=O)c1cnc(NC2CCN(S(C)(=O)=O)CC2)nc1N`, the Potency was 3.16 µM (active). Take `CC1CNc2c(cccc2S(=O)(=O)N[C@@H](CCCN=C(N)N)C(=O)N2CC[C@@H](C)C[C@@H]2C(=O)O)C1` (some centres undefined): the “activity change, negative = viability loss” value is -13.6%.

Regarding `Cc1cnc(Nc2ccc(OCCN3CCCC3)cc2)nc1Nc1cccc(S(=O)(=O)NC(C)(C)C)c1`, the Potency was 10 µM (active). Same read-out and setting: to `CCCCN(CCCC)CCC(O)c1cc2c(Cl)cc(Cl)cc2c2cc(C(F)(F)F)ccc12` (centres undefined) belongs 5.8 µM (active). Consider `NCCS(=O)(=O)O`, for which the “activity change, negative = viability loss” value is -23.8%. For `C[C@@H](NCCCc1cccc(C(F)(F)F)c1)c1cccc2ccccc12`, the Potency was 5.17 µM (active) and 8.91 µM (active). Same read-out and setting: to `COc1ccc2[nH]cc(CCNC(C)=O)c2c1` belongs “inactive”.

In the case of `CCCOc1ccc(C(=O)OCCN(CC)CC)cc1N`, the Potency entry is “inactive”. Still for that read-out and setting: to `NCCc1cnc[nH]1` belongs “inactive”.

For the compound `CC1CCN(c2cc(N3CCN(C)CC3)ccc2NC(=O)c2cc(C#N)c[nH]2)CC1`, the “activity change, negative = viability loss” value is -1.55%.

For `COc1ccc([C@@H]2CNC(=O)C2)cc1OC1CCCC1`, the “activity change, negative = viability loss” value was -12.1%.

As to `CN1CC[C@@H](c2c(O)cc(O)c3c(=O)cc(-c4ccccc4Cl)oc23)[C@@H](O)C1`, the Potency was 1.26 µM (active). Turning to `Cc1c(-c2ccnn2C)cc(C(=O)NCc2ccc(S(C)(=O)=O)cn2)c(=O)n1-c1cccc(C(F)(F)F)c1`, the “activity change, negative = viability loss” value was -1.59%. For `COC(=O)Nc1cc(Nc2cc(NC3CC3)c3ncc(C#N)n3n2)c(Cl)c(N2CCN(C)CC2)c1`, the Potency is 2.24 µM (active). Regarding `Cc1cc(Nc2ncnc3ccc(-c4ccc(CNCCS(C)(=O)=O)o4)cc23)ccc1Oc1ccn2ncnc2c1`, the “activity change, negative = viability loss” value is -4.87%. With `O[C@@H](COc1cccc2ncccc12)CN1CCN(C2c3ccccc3[C@@H]3[C@H](c4ccccc42)C3(F)F)CC1` (some centres undefined), the Potency is 3.55 µM (active). Take `CC1=CC(=O)c2ccccc2C1=O`: the “activity change, negative = viability loss” value is 0.614%. Regarding `CN(C)c1nc(N(C)C)nc(N(C)C)n1`, the Potency entry was “inactive”. As to `CNCc1ccc(-c2[nH]c3cc(F)cc4c3c2CCNC4=O)cc1`, the “activity change, negative = viability loss” value is -24.8%. As for `CC(NCCc1ccc(O)cc1)C(O)c1ccc(O)cc1` (centres undefined), the “activity change, negative = viability loss” value is 0.655%. On to `CN1CCN(Cc2ccc(NC(=O)Nc3ccc(Oc4cc(NC(=O)C5CC5)ncn4)cc3)cc2C(F)(F)F)CC1`, for which the Potency was 1.26 µM (active). Consider `Cc1nc(N)ncc1-c1nc(N2CCOCC2)c2sc(C(C)(C)O)cc2n1`, for which the Potency is 2.24 µM (active). `Cn1cnc2c(F)c(Nc3ccc(Br)cc3Cl)c(C(=O)NOCCO)cc21`: the “activity change, negative = viability loss” value was -2.52%. Same read-out and setting: under `COC(=O)N1CC2(CC2)C[C@H](C(=O)NO)[C@H]1C(=O)N1CCN(c2ccccc2)CC1` stands -14.3%.

Consider `CN1CCC(COc2cnc(-c3cccc(Cn4nc(-c5cccc(C#N)c5)ccc4=O)c3)nc2)CC1`, for which the Potency is 25.1 µM (active). Turning to `Oc1ccc(-c2nc(-c3ccc(F)cc3)c(-c3ccncc3)[nH]2)cc1`, the “activity change, negative = viability loss” value is -18.6%.

Regarding `CCN(CC)CCNC(=O)c1ccc2nc(-c3ccccc3)c(-c3ccc(CN4CCC(n5c(=O)[nH]c6ccccc65)CC4)cc3)nc2c1`, the Potency was 3.98 µM (active).
